{"source": "PubChem BioAssay (NCATS)", "note": "Results filed as inconclusive are left out. A number with no mark means an inactive call. Calls of active or inactive are those of the source. Calls come from the whole dose curve; as a rule, active = well fitted inhibition curve with a large enough effect; inconclusive = small, poorly fitted or top-dose-only effect; inactive = no such curve, though single readings can be large or run the other way. % is set by controls: 0 for no effect and ±100 for the full control effect; potency is the fitted concentration of half-maximal effect.", "data": [{"test": "qHTS assay to identify inhibitors of the type 1 interferon - major histocompatibility complex class I in skeletal muscle: Counter screen cell viability and HiBit confirmation (AID 1347412); note: nearly all actives have a fitted effect of over 60% in size", "settings": "iHSKM muscle cells + IFN-b, HiBiT or CellTiter-Glo, 24 h; Potency: HiBiT unless noted; Viability, at 45.9 µM (top of the series); activity change, negative = inhibition: at the top concentration", "from_the_text": "Assay Submitter (PI): Travis B. Kinder Ph.D. & James Inglese Ph.D. Assay Development and Screening Technology Laboratory (ADST) National Center for Advancing Translational Sciences (NCATS), Rockville, MD National Institute of Health (NIH), Bethesda, Maryland Idiopathic inflammatory myopathies, collectively referred to as myositis, are a group of rare autoimmune diseases characterized by skeletal muscle inflammation, weakness, and usually accompanied by systemic pathologies of the skin, lungs, or vasculature. Current immunosuppressive therapies and glucocorticoids are often not curative and are accompanied by harsh side effects, especially in children with juvenile myositis. We initiated a drug repurposing and development program to identify more targeted, less toxic therapeutics to treat myositis. Although its cause is not known, muscle from a subset of patients have an abundance of the inflammatory type 1 interferon (IFN) and a down-stream product major histocompatibility complex class I (MHC class I), which are both thought to contribute to damage and weakness. We conducted quantitative high throughput screening on 6,576 compounds (4,679 unique) through a series of cell-based assays to identify those that inhibit the IFN-stimulated expression of MHC class I in muscle precursor cells (myoblasts). The compound identification and evaluation strategy utilized a primary screen with reporter-tagged MHC class I in genome-engineered myoblasts, ATP content counter screen for viability, HLA-ABC immunofluorescence secondary screen, and HLA-B RT-qPCR tertiary screen. The primary screen utilized CRISPR/Cas9 genome-engineering of immortalized human myoblasts, C25cl48, where a pro-luminescent reporter HiBit was fused to the C-terminus of endogenous MHC class I allele HLA-B*08:01 (HLA-B HiBit myoblasts). HiBit is an 11 amino acid fragment of NanoLuc luminescent reporter (Promega Corporation), and when complexed to the larger LgBit fragment, the reconstituted enzyme produces light in the presence of furimazine substrate (Schwinn et al., 2018). Briefly, HLA-B HiBit myoblasts were plated into 1536-well plates, treated with 4.0 ng/ml human IFN-beta and 650 inhibitory compounds identified from primary screening in a 12-point, 1:3 titration with a high final concentration of 46 uM. Compounds were pinned into duplicate plates, with one for HiBit confirmation and one for ATP content viability assay. After 24 hrs of treatment, cells were assayed by either Nano-Glo HiBiT Lytic Detection System (Promega) or CellTiter Glo (Promega), and luminescence measured by a ViewLux 1430 Ultra HTS (Perkin Elmer). References: Schwinn MK, Machleidt T, Zimmerman K, Eggers CT, Dixon AS, Hurst R, Hall MP, Encell LP, Binkowski BF, Wood K V. 2018. CRISPR-Mediated Tagging of Endogenous Proteins with a Luminescent Peptide. ACS Chem Biol 13:467-474. doi:10.1021/acschembio.7b00549\nPROTOCOL TABLE (as described by Inglese et al., 2007) SEQUENCE No. (e.g., 1, 2, 3, etc.); […] (e.g., Cells, Incubation, Reagent, etc.); VALUE; DESCRIPTION 1a; Cells; 5 uL; Use a Multidrop Combi (Thermo Scientific) to seed 300 cells/well into 16 Greiner 1536 well white/solid bottom, high base, TC plates in 5 ul/well of iHSKM growth medium (GM) without dexamethasone into columns 1+2. Add metal lids with gas-exchange holes 1b; Cells; 5 uL; Use a Multidrop Combi (Thermo Scientific) to seed 300 cells/well into 16 Greiner 1536 well white/solid bottom, high base, TC plates in 5 ul/well of iHSKM GM without dexamethasone + 4 ng/ml IFN-b into columns 3 - 48. Add metal lids with gas-exchange holes 2; Incubate; 1 hr; Incubate at 37 C, 5% CO2, 95% RH 3; Compounds; 23 nl; Use Pin Tool (Wako) to transfer DMSO control, 92 uM final digitonin cytotoxic control, ruxolitinib IFN-b inhibitor control [High Concentration = 80 uM final, 16-pt, 1:2 in duplicate], and library compounds in DMSO. […]", "units": {"activity change, negative = inhibition": "%"}, "values": [{"smiles": "CCCCC(CC)CN=C(N)NC(N)=NCCCCCCN=C(N)NC(N)=NCC(CC)CCCC", "note": "(centres undefined)", "Potency": "22.2 µM [Viability] (active)"}, {"smiles": "CC(=O)OCC(=O)[C@@]1(O)CC[C@H]2[C@@H]3CCC4=CC(=O)C=C[C@]4(C)[C@H]3[C@@H](O)C[C@@]21C", "activity change, negative = inhibition": -0.051}, {"smiles": "COc1cccc2c1C(=O)c1c(O)c3c(c(O)c1C2=O)C[C@@](O)(C(C)=O)C[C@@H]3O[C@H]1C[C@H](N)[C@H](O)[C@H](C)O1", "Potency": "0.442 µM (active)"}, {"smiles": "C[C@]12C=CC(=O)C=C1CC[C@@H]1[C@@H]2[C@@H](O)C[C@@]2(C)[C@H]1CC[C@]2(O)C(=O)CO", "Potency": "inactive"}, {"smiles": "C[C@]12C=CC(=O)C=C1[C@@H](F)C[C@@H]1[C@@H]2[C@@H](O)C[C@@]2(C)[C@H]1CC[C@]2(O)C(=O)CO", "Potency": "inactive"}, {"smiles": "C[C@]12CCC(=O)C=C1CC[C@H]1[C@@H]3CC[C@](O)(C(=O)CO)[C@@]3(C)C[C@H](O)[C@@]12F", "activity change, negative = inhibition": 16}, {"smiles": "C[C@H]1C[C@H]2[C@@H]3CCC4=CC(=O)C=C[C@]4(C)[C@@]3(Cl)[C@@H](O)C[C@]2(C)[C@@]1(O)C(=O)CO", "Potency": "inactive"}, {"smiles": "CC(C)n1nc(-c2cc3cc(O)ccc3[nH]2)c2c(N)ncnc21", "Potency": "3.52 µM (active)"}, {"smiles": "CC(=O)OCC(=O)[C@@]12N=C(C)O[C@@H]1C[C@H]1[C@@H]3CCC4=CC(=O)C=C[C@]4(C)[C@H]3[C@@H](O)C[C@@]12C", "Potency": "inactive"}, {"smiles": "COc1cc(C=C2CCC/C(=C\\c3ccc(O)c(OC)c3)C2=O)ccc1O", "activity change, negative = inhibition": -6.23}, {"smiles": "CC(=O)OCC(=O)[C@@]1(OC(C)=O)[C@@H](C)C[C@H]2[C@@H]3C[C@H](F)C4=CC(=O)C=C[C@]4(C)[C@@]3(F)[C@@H](O)C[C@@]21C", "Potency": "inactive"}, {"smiles": "CCCC(=O)O[C@]1(C(=O)CO)CC[C@H]2[C@@H]3CCC4=CC(=O)CC[C@]4(C)[C@H]3[C@@H](O)C[C@@]21C", "activity change, negative = inhibition": 15.6}, {"smiles": "CCCCC(=O)O[C@]1(C(=O)CO)CC[C@H]2[C@@H]3CCC4=CC(=O)CC[C@]4(C)[C@H]3[C@@H](O)C[C@@]21C", "Potency": "inactive"}, {"smiles": "CC(=O)OCC(=O)[C@@]12OC(C)(C)O[C@@H]1C[C@H]1[C@@H]3C[C@H](F)C4=CC(=O)C=C[C@]4(C)[C@@]3(F)[C@@H](O)C[C@@]12C", "activity change, negative = inhibition": -0.206}]}]}
